# Source: PubChem BioAssay
# In the library only some 28% were active in any assay of this set; here they are far more common.
# Mac1 fbg enh = increases human CD11b/CD18 adhesion to fibrinogen. K562 CD11b/CD18 adhesion to fibrinogen, ATPlite luminescence. 93,000 compounds, 0.07% hits. activation, % at 10 µM;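 active = 10 µM primary screen giving 50% or more activity, confirmed by 40% or more on retest at that dose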
# CYP2C19 activ = cytochrome P450 2C19 (human) activation | P33261 | recombinant CYP2C19, luciferin-H EGE luminescence; hits give high values; 0 = fully inhibited enzyme, 1 = untreated enzyme | activation factor at 5 µM | 96,000 tested, under 10 active | AID 1025;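 active = activation factor of at least 2 at 5 µM in the primary screen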;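 also: 0 = wells with 2.5 mM tranylcypromine and 1 = vehicle-only wells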
# Mac1 fbg inh = CD11b/CD18-fibrinogen binding inhibition | K562 CD11b/CD18 adhesion to fibrinogen, ATPlite luminescence; Mn2+ added to activate the integrin | 93,000 compounds, 0.54% hits | inhibition, % at 10 µM | P05107+P11215;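 active = primary inhibition of 50% or more at 10 µM, then 40% or more on retest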
# CYP2C9 inh = blocks human cytochrome P450 2C9; P11712; CYP2C9 Supersomes, luciferin-H conversion, luminescence; inhibition, % at 5 µM; 96,000 compounds, 20% hits;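 active = blocking of liver enzyme CYP2C9 beyond about 50% at 5 µM, limit read from the data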
# CYP2C9 act = increases human cytochrome P450 2C9 activity. P11712. recombinant CYP2C9, luciferin-H conversion, luminescence; hits give high values; factor 1 = untreated enzyme, 0 = blocked. activation factor at 5 µM. 96,000 compounds, 1.4% hits;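 active = activation factor of 2 or more for CYP2C9 at a 5 µM dose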;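 also: 0 = sulfaphenazole-blocked wells and 1 = vehicle-only wells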
# CYP2C19 inh = inhibitors of human CYP2C19 | CYP2C19 Supersomes, luciferin-H EGE luminescence, 30 min | inhibition, % at 5 µM | 96,000 compounds, 21% hits;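 active = CYP2C19 inhibition above a set limit at 5 µM in the primary screen, cut at about 50% in these data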;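 also: plate controls were negative control wells for no effect and 2.5 mM tranylcypromine positive control for full effect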
# The depositor's hits bear a star; nt = not tested or not shown.
SMILES,Mac1 fbg enh,CYP2C19 activ,Mac1 fbg inh,CYP2C9 inh,CYP2C9 act,CYP2C19 inh
C=CCn1c(SCCOc2ccc(OC)cc2)nnc1C(CO)NC(=O)c1ccc(OC)cc1 (centres undefined),2.9,0.5,-11.9,88.3*,0.1,46.4
O=C(CSc1nnc(-c2cccnc2)n1-c1ccccc1)N1CCN(c2ccc(F)cc2)CC1,-1.1,0.1,2.7,63.7*,0.4,92.0*
CCCC(=O)Nc1nnc(-c2ccco2)s1,2.3,1.1,9.5,-20.1,1.2,-11.4
CCOC(=O)c1ccc(Nc2ccc(-c3ccc(OC)c(OC)c3)nn2)cc1,-3.0,0.7,2.4,16.3,0.8,30.6
COc1ccc2[nH]c(=O)c(CN(CCO)S(=O)(=O)c3ccc4c(c3)OCCO4)cc2c1,7.3,0.2,5.9,47.8,0.5,75.3*
O=C(NCCOc1cccc(Oc2ccccc2)c1)c1cc(-n2cnnc2)ccc1Cl,1.5,0.3,9.0,55.5*,0.4,69.0*
CN1CCN(Cc2c(O)ccc3occ(C(=O)c4ccccc4)c23)CC1,-0.9,0,13.5,8.4,0.9,98.9*
COCCn1c(C)cc(C(=O)COC(=O)c2ccc(NC(=O)CC#N)cc2)c1C,25.3,1,-2.0,-13.0,1.1,-3.1
COC(=O)C1=C(C)NC(C)=C(C(=O)OC)C1C(=O)OCC(=O)N1c2ccccc2CC1C (centres undefined),-3.8,0.1,1.3,93.0*,0.1,86.3*
CCOC(=O)C1CCN(c2nc3cc(OC)ccc3cc2C#N)CC1,3.7,0,10.0,95.9*,0,95.9*
COc1cccc(Cn2c(NCc3cccnc3)nc3c2c(=O)n(C)c(=O)n3C)c1,nt,0.9,nt,35.4,0.6,12.9
O=C(OCC(=O)N1CCN(C(=O)c2ccco2)CC1)c1ccccc1C(=O)c1ccc(Cl)cc1,-2.4,0.8,4.9,30.8,0.7,20.9
CCCCN(CC)S(=O)(=O)c1ccc(C(=O)Nc2nnc(COC)o2)cc1,-4.4,1,-2.0,64.2*,0.4,-4.9
Cc1ccc2cc(CN(CCN3CCOCC3)Cc3nnnn3Cc3ccco3)c(=O)[nH]c2c1C,-0.5,0.6,-3.8,68.6*,0.3,37.5
CCC(C)(C)n1nnnc1C(c1ccncc1)N1CCC(Cc2ccccc2)CC1 (centres undefined),-3.7,0.1,-0.7,90.7*,0.1,89.8*
O=C(Cn1c2ccccc2c(=O)c2cc([N+](=O)[O-])ccc21)Nc1ccccc1Cl,52.4,nt,2.9,nt,nt,nt
O=C1C2C3c4ccccc4C(c4ccccc43)[C@@H]2C(=O)N1c1cccnc1 (some centres undefined),-2.3,nt,-5.9,nt,nt,nt
COc1ccccc1N1CCN(S(=O)(=O)c2ccccc2)CC1,0.5,0.1,-2.1,86.2*,0.1,92.1*
O=C1OCCC1Sc1nc2ccccc2n1-c1ccccc1 (centres undefined),1.3,0.3,4.7,66.5*,0.3,69.2*
Cc1ccc(C)c(OCC(=O)Nc2ccc3c(c2)OCO3)c1C,5.0,0.9,-12.8,-191.0,2.9*,5.5
C/C(=N\NC(=O)COc1ccc(C#N)cc1)c1ccccc1OC(F)F,2.0,nt,-3.3,nt,nt,nt
Cc1cc(C)cc(-n2nnc(C(=O)NCc3ccccc3Cl)c2N)c1,nt,0.9,nt,-175.5,2.8*,8.3
N#CCCS(=O)(=O)c1nnnn1-c1ccccc1,-5.6,1,8.4,-8.8,1.1,-1.7
N#Cc1nc(COc2ccc(Br)cc2)oc1N1CCCC1,4.1,0,-12.6,64.7*,0.4,99.3*
COc1cc(S(=O)(=O)N2CCN(C)CC2)c(OC)cc1Br,2.8,0.9,-6.8,-36.2,1.4,7.5
SMILES,Mac1 fbg enh,CYP2C19 activ,Mac1 fbg inh,CYP2C9 inh,CYP2C9 act,CYP2C19 inh
Cc1nn(-c2ccccc2)c2c1C1(C(=O)N(C)c3ccccc31)C(C#N)=C(N)O2 (centres undefined),-0.3,0.8,-9.8,55.6*,0.4,15.2
CSc1ccccc1NC(=O)CN(c1ccccc1)S(=O)(=O)N(C)C,-4.2,0.7,10.8,40.4,0.6,26.8
Cc1cc(C(=O)CSc2nnc(-c3ccncc3)n2-c2ccccc2)c(C)n1C,-2.3,0.2,-13.9,33.5,0.7,84.2*
Cc1cc(N2C3CCC2CC(O)(c2ccc(F)cc2)C3)nc(-c2ccccc2)n1 (centres undefined),3.2,0.1,-6.6,100.0*,0,93.7*
COc1ccc(N(CC(=O)Nc2cc(OC)ccc2OC)S(=O)(=O)c2c(C)nn(C)c2C)cc1,2.0,0.2,-16.7,84.1*,0.2,75.8*
COc1ccc(Cn2nnnc2C(c2ccccn2)N2CCN(c3cc(Cl)ccc3C)CC2)cc1 (centres undefined),2.6,0,25.1,87.7*,0.1,97.9*
O=C(Nc1nnc(-c2ccc3c(c2)CCCC3)o1)c1ccccc1,1.1,1,46.7,31.1,0.7,2.6
COc1cc(C(=O)NC(c2ccccc2)c2ccccc2)cc(Cl)c1OC,-3.9,nt,2.5,nt,nt,nt
O=C(CSc1nnc(CNC(=O)c2ccco2)o1)NC1CCCC1,-0.3,1.2,7.6,-17.0,1.2,-18.8
Cc1ccc(-n2c(O)c(C=NC3CCS(=O)(=O)C3)c3ccccc3c2=O)cc1 (centres undefined),nt,0.9,nt,7.9,0.9,5.5
NS(=O)(=O)c1ccc(NC(=O)Cn2ncc3c2-c2ccccc2OC3)cc1,-0.9,1.1,1.6,35.2,0.6,-15.0
CCCCC(CCC(=O)Nc1ccccc1C(=O)OCC)C(=O)O (centres undefined),4.2,1.1,-5.2,59.1*,0.4,-11.0
COc1ccc(CC(=O)NC(C)c2nnc(SCCOc3ccc(OC)cc3)n2C)cc1 (centres undefined),-1.5,1,-26.6,29.0,0.7,4.7
COc1ccc(CC(=O)Nc2ccc(S(=O)(=O)NC(C)C)cc2)cc1,-0.7,0.4,11.3,59.9*,0.4,62.1*
Cn1c(N2CCCC2)nc2c1c(=O)n(Cc1ccc(F)cc1)c(=O)n2C,-6.1,1,4.3,19.5,0.8,4.8
Cc1ccccc1OCCNc1ccc(C(F)(F)F)cc1[N+](=O)[O-],nt,0.3,nt,37.2,0.6,75.0*
CCOc1ccc2nc(NC(=O)CSc3nc(SC)ns3)sc2c1,nt,1.1,nt,4.5,1,-9.3
CCn1c2ccccc2c2cc(N)ccc21,5.5,0.1,-7.4,18.7,0.8,92.7*
CC(C)COC(=O)/C(C#N)=C/c1c[nH]c2ccccc12,7.6,nt,3.8,nt,nt,nt
CSc1cccc(NC(=O)CSc2ccc(C)cc2)c1,-4.4,0.8,-6.5,-4.7,1,19.0
CS(=O)(=O)N(Cc1ccccc1)c1ccccc1C(=O)N1CCN(c2ccccc2)CC1,1.8,0.1,7.4,72.2*,0.3,94.4*
O=c1oc2cc(O)ccc2c2c1CCCC2,-1.4,0.8,4.6,-164.5,2.6*,20.2
